# Screening data from PubChem.
# JMJD2A Tudor inh = blocks the human JMJD2A Tudor domain; Potency, µM (series often up to 114 µM), for the others: top-dose activity change, negative = inhibition, actives largely listed as inhibitors; O75164; AlphaScreen JMJD2A-Tudor / H3K4me3 peptide binding; 390,000 compounds, 4.4% hits; AID 504339; further: potency means the concentration at half of the fitted maximal effect; on the % scale 0 is the no-effect control and ±100 the full control effect; nearly all actives have a fitted effect of over 50% in size
# TDP1 inh = TDP1 (human) enzyme inhibition. recombinant TDP1, AlphaScreen DNA substrate cleavage. Potency, µM (titrated, usually from 130 µM), for inactives: at the highest dose activity change, negative = inhibition, actives largely listed as inhibitors. 350,000 compounds, 0.28% hits; further: potency means the concentration at half of the fitted maximal effect; on the % scale 0 is the no-effect control and ±100 the full control effect; nearly all actives have a fitted effect of over 40% in size
# Target sequence (Q9NUW8 whole entry, looked up): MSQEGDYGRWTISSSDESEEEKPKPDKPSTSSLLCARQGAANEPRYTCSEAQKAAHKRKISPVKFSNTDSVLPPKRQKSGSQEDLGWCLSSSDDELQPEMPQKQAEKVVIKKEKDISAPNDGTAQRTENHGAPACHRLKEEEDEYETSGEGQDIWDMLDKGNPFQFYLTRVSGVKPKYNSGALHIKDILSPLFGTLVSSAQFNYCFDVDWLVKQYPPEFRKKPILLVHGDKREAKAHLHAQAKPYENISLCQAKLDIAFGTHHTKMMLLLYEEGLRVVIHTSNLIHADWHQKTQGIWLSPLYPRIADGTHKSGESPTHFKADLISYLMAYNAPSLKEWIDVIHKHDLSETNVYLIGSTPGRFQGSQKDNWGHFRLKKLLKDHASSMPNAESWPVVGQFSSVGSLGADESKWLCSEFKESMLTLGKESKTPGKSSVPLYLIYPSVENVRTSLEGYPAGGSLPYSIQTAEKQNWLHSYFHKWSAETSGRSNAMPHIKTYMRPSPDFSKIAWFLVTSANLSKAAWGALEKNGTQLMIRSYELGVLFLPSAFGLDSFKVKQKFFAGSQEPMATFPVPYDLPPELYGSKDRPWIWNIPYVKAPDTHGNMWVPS
#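 Here, a 5' biotin and 3' phosphotyrosine-FITC DNA oligonucleotide reports Tdp1 activity: intact substrate bridges AlphaScreen beads, while cleavage leaves a 3' phosphate and drops signal. All incubations at room temperature.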
# HP1b chromo inh = inhibitors of HP1-beta chromodomain binding to methylated histone tails; P83916; AlphaScreen HP1-beta / biotin-H3K9me3 peptide binding; Potency, µM (series often up to 114 µM), inactives show top-dose activity change, negative = inhibition, usual class: inhibitors; 390,000 compounds, 0.56% hits; further: potency means the concentration at half of the fitted maximal effect; nearly all actives have a fitted effect of over 70% in size
#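 Compound inhibition of the preformed complex between 50 nM HP1-beta and 50 nM biotinylated H3K9me3 peptide was read by AlphaScreen. Buffer was PBS pH 7.4 with 0.01% Tween-20. Incubations ran 30 min at room temperature, with 10 ug/mL donor/acceptor beads.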
# Six1-Eya2 blk = blocks human Six1 binding to Eya2 | activity change, % (no concentration beside the values) | AID 651725 | AlphaScreen GST-Six1/His-Eya2 binding, biochemical; stronger effect = lower value | 360,000 compounds, 0.56% hits; in the data active means activity change below about -65%; inconclusive means mostly about -30% to -63%; further: on the % scale 0 is the no-effect control and ±100 the full control effect
#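 Six1/Eya2 binding was read as AlphaScreen signal after compounds were pinned into GST-Six1 plus His-tagged Eya2 (5X stock 250/500 nM) in pH 8.0 Tris/NaCl/TCEP buffer, beads added, then incubated 1 h, 37 C, dark.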
# CtBP-E1A inh = inhibitors of CtBP/E1A interaction; AlphaScreen GST-E1A/His-CtBP binding, 1536-well; stronger effect = lower value; activity change, % (no concentration beside the values); 340,000 compounds, 0.49% hits; AID 651724; in the data active means activity change below about -65%; inconclusive means mostly about -30% to -63%; further: on the % scale 0 is the no-effect control and ±100 the full control effect
#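 GST-E1A and His-tagged CtBP (125 nM each as 5X stock) were preincubated with pin-transferred compound for 2 h at 37 °C in the dark, then glutathione donor and nickel acceptor beads were added for 1 h before AlphaScreen reading.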
# BAZ2B block = blocks human BAZ2B; Q9UIF8; AlphaScreen BAZ2B-H3K14Ac peptide displacement; Potency, µM (titrated, usually from 114 µM), inactives show at the top dose activity change, negative = inhibition, hits mostly inhibitors; 360,000 compounds, 4.4% hits; AID 504333; further: potency means the concentration at half of the fitted maximal effect; on the % scale 0 is the no-effect control and ±100 the full control effect; nearly all actives have a fitted effect of over 60% in size
#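 Multi-concentration screen (max 110 uM) measuring displacement of acetylated histone H3 peptide from BAZ2B by AlphaScreen, using 50 nM protein, 50 nM peptide and 10 ug/mL streptavidin donor plus Ni-chelate acceptor beads.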
# Numbers without * were called inactive; ? = inconclusive; nt = no result shown; [ ] = dose if it differs, or a comment. A selection: hits, their analogues and other compounds. The true share with any hit is near 5.3%. Unless noted, the call rests on the fitted dose curve; in most records, active means well fitted inhibition curve with a large enough effect; inconclusive means small, poorly fitted or top-dose-only effect; inactive means no such curve, though single readings can be large or run the other way.
SMILES,JMJD2A Tudor inh,TDP1 inh,HP1b chromo inh,Six1-Eya2 blk,CtBP-E1A inh,BAZ2B block
CCOC(=O)c1cc(S(=O)(=O)NCc2ccc(C)cc2)[nH]n1,-15%,5%,22%[57 µM],nt,nt,50µM*
C=CCn1c(SCC(=O)Nc2nnc(C)s2)nnc1-c1cccnc1,56µM*,-1%,9%,1,-22,-35%
CCOc1ccc(N=c2scc(-c3ccc(OC)cc3)n2CCO)cc1,?,0%,-21%,-26,-21,?
CCN(CC)S(=O)(=O)c1ccc(C(=O)NCCSc2c[nH]c3ccccc23)cc1,-25%,-8%,24%,-3,0,-34%
COc1ccccc1C(C)NCC(=O)NC(=O)NCc1ccco1 (stereo not drawn),?,nt,-8%,-8,3,50µM*
c1csc(-c2nc3ccccn3c2NC2CCCCC2)c1,-13%,5%,17%,-5,7,?
COc1ccc(CCn2c(=N)c(C(=O)NCc3ccco3)cc3c(=O)n4ccccc4nc32)cc1OC,?,nt,9%,-74*,nt,nt
CCOc1ccc(N=C2C(=O)Nc3ccc(C)c(Br)c32)cc1,?,nt,?,-2,-5,35µM*
CCCCN(C)C(=O)CSc1nc2ccccc2nc1Cc1ccc(C)cc1,44%,0%,63%[57 µM],nt,nt,84%
CSCC[C@H](NC(=O)[C@@H]1CCCN1C(=O)CNC(=O)[C@H](CCCCN)NC(=O)[C@H](Cc1cnc[nH]1)NC(=O)[C@H](CO)NC(=O)[C@H](CC(C)C)NC(=O)[C@H](CCCN=C(N)N)NC(=O)[C@@H]1CCCN1C(=O)[C@H](CCCN=C(N)N)NC(=O)[C@@H]1CCC(=O)N1)C(=O)N1CCC[C@H]1C(=O)N[C@@H](Cc1ccccc1)C(=O)O,nt,11%,nt,nt,nt,nt
COC(=O)c1ccc2c(=O)n(NC(C)=O)c(=S)[nH]c2c1,3.5µM*,0%,?,-1,4,50µM*
COc1cccc(C(=O)Nc2ccc3c(c2)C(=O)c2ccccc2C3=O)c1,18µM*,nt,-12%,-13,-12,-36%
Clc1cccc(N2CCN(CCCN3CCN(c4ccccc4)CC3)CC2)c1,?,nt,-22%[57 µM],-27,-29,nt
COc1ccc(NC(=O)c2c(NCc3cccc(OC)c3)sc3c2CCCC3)cc1,?,8%,13%,nt,nt,-35%
COc1ccc(NS(=O)(=O)c2ccc3[nH]c4c(c3c2)CCCCC4)cc1,32µM*,3%,?,nt,nt,2%[57.1 µM]
CCOC(=O)N1CCN(CC(=O)Nc2nc3ccccc3s2)CC1,?,nt,19%,5,-1,-7%
CCOc1ccc(C(=O)NCC(C)NC(=O)c2ccc(OCC)cc2)cc1 (stereo not drawn),?,nt,12%,7,6,?
COc1ccc(C(=O)NC(=S)Nc2ccccc2F)cc1,-10%,0%,?,7,6,2%
O=C(O)CC(C(=O)O)N1C(=O)/C(=C/C=C/c2ccco2)SC1=S (stereo not drawn),3.5µM*,nt,3.5µM*,?,-13,5µM*
Cc1cccc(O)c1C,-18%,1%,21%,8,4,nt
COc1ccc(Nc2cc(C(=O)NCCCN3CCN(c4ccc(OC)cc4)CC3)c3ccccc3n2)cc1,22µM*,10%,?,nt,nt,14µM*
Cc1ccc2c(=O)cc(C(=O)Nc3sc4c(c3C(=O)NCc3ccco3)CCC4)oc2c1,-25%,6%,22%,nt,nt,-19%
N#Cc1nc(-c2ccco2)oc1N1CCN(c2cccc(Cl)c2)CC1,?,8%,?,?,8,25µM*
CCn1c(CCn2ccnc2C)n[nH]c1=S,22µM*,-3%,23%,4,1,3%
CCOc1ccc(NC(=O)CCS(=O)(=O)c2ccc(Br)s2)cc1,?,-6%,-11%,nt,nt,-27%
COCCCNC(=O)C[C@H]1C[C@H](C(=O)N2CCCCC2)[C@@]2(CCc3ccccc3)c3[nH]c4cc(-c5ccco5)ccc4c3CCN2C1=O,45µM*,5%[56.1 µM],?,-12,-25,nt
CCn1c(SC(C)C(=O)O)nc2sc3c(c2c1=O)CCC3 (stereo not drawn),89µM*,11µM*,9%,0,3,50µM*
O=C(N/N=C/c1cccnc1)c1ccccc1Cl,-12%,nt,20%,3,nt,1%
